Measured values taken from PubChem BioAssay (NCI).
Compounds without any hit were thinned out: in the full panel of roughly 83,000, 20% have a hit.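 96-well plates, one dose, 48 hours. Percent growth reported; active if below 10.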 Active and inactive are the calls of the source.

Columns and labels:
Test in all cases: NCI-60 one-dose screen, 48 h (100 = growth as untreated, 0 = no growth, -100 = all killed)
Conditions in all cases: 10 µM unless noted
SR leukemia = test system: SR leukemia
RPMI-8226 leukemia = test system: RPMI-8226 leukemia
OVCAR-8 ovarian = test system: OVCAR-8 ovarian
OVCAR-5 ovarian = test system: OVCAR-5 ovarian
OVCAR-4 ovarian = test system: OVCAR-4 ovarian
SK-OV-3 ovarian = test system: SK-OV-3 ovarian
IGROV1 ovarian = test system: IGROV1 ovarian
OVCAR-3 ovarian = test system: OVCAR-3 ovarian
HS 578T breast = test system: HS 578T breast
NCI/ADR-RES ovarian = test system: NCI/ADR-RES ovarian

Measured: growth

C#Cc1cccc(NC(=O)Nc2cccc(N=C=S)c2)c1
inactive: SR leukemia 88.9% [8.25 µM] | RPMI-8226 leukemia 99.3% [8.25 µM] | OVCAR-8 ovarian 98.6% [8.25 µM] | OVCAR-5 ovarian 102% [8.25 µM] | OVCAR-4 ovarian 99.6% [8.25 µM] | SK-OV-3 ovarian 120% [8.25 µM] | IGROV1 ovarian 98.4% [8.25 µM] | OVCAR-3 ovarian 115% [8.25 µM] | HS 578T breast 95.6% [8.25 µM] | NCI/ADR-RES ovarian 106% [8.25 µM]

C/C(=C(/c1ccccc1)c1ccc(OCC(O)CN2CCOCC2)cc1)c1ccccc1 (stereo not given)
inactive: SR leukemia 47.2% | RPMI-8226 leukemia 75% | OVCAR-8 ovarian 88.5% | OVCAR-5 ovarian 87.2% | OVCAR-4 ovarian 89.3% | SK-OV-3 ovarian 91.3% | IGROV1 ovarian 96.2% | OVCAR-3 ovarian 90.4% | HS 578T breast 90.8% | NCI/ADR-RES ovarian 93.2%

O=C(OCc1nc2nc(Cl)nc(N3CCOCC3)c2[nH]1)n1ccnc1
inactive: OVCAR-5 ovarian 22.3% | SK-OV-3 ovarian 46.2%
active: SR leukemia -14.2% | RPMI-8226 leukemia -35.7% | OVCAR-8 ovarian -44.9% | OVCAR-4 ovarian -38.3% | IGROV1 ovarian 2.36% | OVCAR-3 ovarian -84.9% | HS 578T breast 5.43% | NCI/ADR-RES ovarian 6.27%

C[C@]12CCc3nc(Nc4cccc(O)c4)sc3C1=CC[C@@H]1[C@@H]2CC[C@]2(C)/C(=N\NC(N)=S)CC[C@@H]12
active: SR leukemia 8.77% | RPMI-8226 leukemia -22.2% | IGROV1 ovarian -35.5% | OVCAR-3 ovarian -54% | HS 578T breast -0.0546%
inactive: OVCAR-8 ovarian 30.5% | OVCAR-5 ovarian 58.8% | OVCAR-4 ovarian 39% | SK-OV-3 ovarian 29.9% | NCI/ADR-RES ovarian 47.8%

O=C1NC(=S)NC(=O)C1=Cc1cn(Cc2ccccn2)c2ccccc12
active: OVCAR-5 ovarian -4.45%
inactive: SR leukemia 13.1% | RPMI-8226 leukemia 91.2% | OVCAR-8 ovarian 51.7% | OVCAR-4 ovarian 80.8% | SK-OV-3 ovarian 85.5% | IGROV1 ovarian 11.3% | OVCAR-3 ovarian 33.5% | HS 578T breast 81.9% | NCI/ADR-RES ovarian 85.1%

CN(C)C(=O)OCc1nc2c(N3CCOCC3)nc(-c3ccccc3)nc2n1C
inactive: SK-OV-3 ovarian 59.7%
active: SR leukemia 4.42% | RPMI-8226 leukemia -30% | OVCAR-8 ovarian -5.95% | OVCAR-5 ovarian -85.5% | OVCAR-4 ovarian -82.2% | IGROV1 ovarian -95.2% | OVCAR-3 ovarian -78.1% | HS 578T breast -35.2% | NCI/ADR-RES ovarian -8.35%

COc1ccc(-c2c[nH]c(C(=O)O)c2-c2cc(OC)c3c(c2OC)OCO3)cc1
inactive: SR leukemia 106% | RPMI-8226 leukemia 140% | OVCAR-8 ovarian 101% | OVCAR-5 ovarian 96.5% | OVCAR-4 ovarian 100% | SK-OV-3 ovarian 119% | IGROV1 ovarian 103% | OVCAR-3 ovarian 109% | HS 578T breast 99.9% | NCI/ADR-RES ovarian 99.2%

CN1CCN(C(=O)[C@]2(C)CC[C@]3(C)CC[C@]4(C)C(=CC(=O)[C@@H]5[C@@]6(C)CCC(=O)NC(C)(C)[C@@H]6CC[C@]54C)[C@@H]3C2)CC1
inactive: SR leukemia 77.6% | RPMI-8226 leukemia 99.7% | OVCAR-8 ovarian 99.8% | OVCAR-5 ovarian 110% | OVCAR-4 ovarian 92.1% | SK-OV-3 ovarian 91% | IGROV1 ovarian 99.9% | OVCAR-3 ovarian 101% | HS 578T breast 88.1% | NCI/ADR-RES ovarian 96.6%

CC(=O)N1N=C(c2cccc(Nc3ccncc3)c2)CC1c1ccccc1 (stereo not given)
inactive: SR leukemia 58.3% | RPMI-8226 leukemia 76.2% | OVCAR-8 ovarian 88.9% | OVCAR-5 ovarian 90.1% | OVCAR-4 ovarian 89.7% | SK-OV-3 ovarian 84.2% | IGROV1 ovarian 96% | OVCAR-3 ovarian 91.7% | HS 578T breast 83.4% | NCI/ADR-RES ovarian 91.9%

O=C1c2cccnc2C(=O)c2nc3cc(N4CCN(C5CC5)CC4)ccc3nc21
active: SR leukemia -10% | OVCAR-8 ovarian -15.2% | OVCAR-5 ovarian -82.3% | OVCAR-4 ovarian -87.8% | SK-OV-3 ovarian -78.6% | IGROV1 ovarian -13.8% | OVCAR-3 ovarian -1.56% | HS 578T breast -36.5%
inactive: RPMI-8226 leukemia 25.3% | NCI/ADR-RES ovarian 20.1%

CC1(C)CN(c2cnc(C(=O)Nc3cc(F)cc4cccnc34)cn2)CCN1
active: SR leukemia 7.28%
inactive: RPMI-8226 leukemia 75.6% | OVCAR-8 ovarian 96.5% | OVCAR-5 ovarian 86.1% | OVCAR-4 ovarian 15% | SK-OV-3 ovarian 79.5% | IGROV1 ovarian 36.2% | OVCAR-3 ovarian 10.6% | HS 578T breast 71.6% | NCI/ADR-RES ovarian 90.9%

CC[C@H](CC[C@@H](C)[C@H]1CC[C@H]2[C@@H]3CC=C4C[C@@H](OCCc5nn[nH]n5)CC[C@]4(C)[C@H]3CC[C@]12C)C(C)C
inactive: SR leukemia 105% | RPMI-8226 leukemia 113% | OVCAR-8 ovarian 108% | OVCAR-5 ovarian 108% | OVCAR-4 ovarian 104% | SK-OV-3 ovarian 96.8% | IGROV1 ovarian 100% | OVCAR-3 ovarian 103% | HS 578T breast 113% | NCI/ADR-RES ovarian 98.3%

CC(C)NC(=O)N1C(=O)CCC1NNC(=O)c1ccc([N+](=O)[O-])cc1 (stereo not given)
inactive: SR leukemia 94.9% | RPMI-8226 leukemia 110% | OVCAR-8 ovarian 111% | OVCAR-5 ovarian 103% | OVCAR-4 ovarian 97.9% | SK-OV-3 ovarian 113% | IGROV1 ovarian 104% | OVCAR-3 ovarian 105% | HS 578T breast 117% | NCI/ADR-RES ovarian 95%

CN(C)CCCn1c2c(c3ccc(-c4ccn[nH]4)cc3c1=O)C(=O)c1ccccc1-2
inactive: OVCAR-8 ovarian 23.7% | OVCAR-5 ovarian 59.2% | OVCAR-4 ovarian 77.9% | SK-OV-3 ovarian 23.5% | IGROV1 ovarian 41.2% | OVCAR-3 ovarian 66.9% | HS 578T breast 68.6% | NCI/ADR-RES ovarian 50.3%
active: SR leukemia -1.12% | RPMI-8226 leukemia -0.979%

COc1ccc(C(=O)/C=C/c2cn(Cc3ccc(Cl)cc3)c3ccccc23)cc1
inactive: SR leukemia 20.1% | RPMI-8226 leukemia 70.7% | OVCAR-8 ovarian 71% | OVCAR-5 ovarian 13.4% | OVCAR-4 ovarian 76.3% | SK-OV-3 ovarian 57.4% | IGROV1 ovarian 23.7% | OVCAR-3 ovarian 57.6% | HS 578T breast 60% | NCI/ADR-RES ovarian 38.4%

CCCCCCOc1ccc(/C=N/Nc2cc(C)nc3ccc(Br)cc23)cc1
active: SR leukemia -32.2% | RPMI-8226 leukemia -42.4% | OVCAR-8 ovarian -36.1% | OVCAR-5 ovarian -92.7% | OVCAR-4 ovarian -88.5% | IGROV1 ovarian -85.3% | OVCAR-3 ovarian -91.6% | HS 578T breast -40.4% | NCI/ADR-RES ovarian -67.1%
inactive: SK-OV-3 ovarian 101%

O=C(CCN1CCCC1)Nc1ccc2c(NCc3ccc(F)cc3)c3ccccc3nc2c1
inactive: NCI/ADR-RES ovarian 70.3%
active: SR leukemia -13.2% | RPMI-8226 leukemia -34.8% | OVCAR-8 ovarian 2.58% | OVCAR-5 ovarian 2.2% | OVCAR-4 ovarian -30.9% | SK-OV-3 ovarian -5.63% | IGROV1 ovarian -2.1% | OVCAR-3 ovarian -46.5% | HS 578T breast -9.73%

Cc1cc2nc(-c3ccccc3)c(-c3ccccc3)nc2cc1C
inactive: SR leukemia 76.9% | RPMI-8226 leukemia 88.1% | OVCAR-8 ovarian 108% | OVCAR-5 ovarian 115% | OVCAR-4 ovarian 98.9% | SK-OV-3 ovarian 108% | IGROV1 ovarian 112% | OVCAR-3 ovarian 113% | HS 578T breast 118% | NCI/ADR-RES ovarian 93.1%

CCN1C(=O)N(CC)C2NC(SC)=NC21 (stereo not given)
inactive: SR leukemia 107% | RPMI-8226 leukemia 157% | OVCAR-8 ovarian 104% | OVCAR-5 ovarian 88.9% | OVCAR-4 ovarian 103% | SK-OV-3 ovarian 104% | IGROV1 ovarian 102% | OVCAR-3 ovarian 102% | HS 578T breast 94.1% | NCI/ADR-RES ovarian 99.7%

Cc1ccc2nc3c(cc2c1)CSc1nnc(-c2ccc[nH]c2=S)n1N3
inactive: SR leukemia 83.3% | RPMI-8226 leukemia 99.5% | OVCAR-8 ovarian 100% | OVCAR-5 ovarian 99.5% | OVCAR-4 ovarian 109% | SK-OV-3 ovarian 88.8% | IGROV1 ovarian 82.7% | OVCAR-3 ovarian 99.5% | HS 578T breast 96.3% | NCI/ADR-RES ovarian 93.4%

COc1ccc2c(c1)c(CC(=O)NCCOCCOCC(=O)Nc1ccc(OC)c(C(N)=O)c1O)c(C)n2C(=O)c1ccc(Cl)cc1
inactive: SR leukemia 90.2% | RPMI-8226 leukemia 96.9% | OVCAR-8 ovarian 90.3% | OVCAR-5 ovarian 112% | OVCAR-4 ovarian 93.7% | SK-OV-3 ovarian 109% | IGROV1 ovarian 93.9% | OVCAR-3 ovarian 103% | HS 578T breast 105% | NCI/ADR-RES ovarian 91.6%

CSc1nc(O)c(-c2ccccc2)c(=O)[nH]1
inactive: SR leukemia 96% | RPMI-8226 leukemia 102% | OVCAR-8 ovarian 101% | OVCAR-5 ovarian 97.5% | OVCAR-4 ovarian 108% | SK-OV-3 ovarian 116% | IGROV1 ovarian 104% | OVCAR-3 ovarian 120% | HS 578T breast 110% | NCI/ADR-RES ovarian 106%

CCOC(=O)N1CCN(CCCCl)CC1
inactive: SR leukemia 97.1% | RPMI-8226 leukemia 114% | OVCAR-8 ovarian 98.8% | OVCAR-5 ovarian 93.3% | OVCAR-4 ovarian 109% | SK-OV-3 ovarian 126% | IGROV1 ovarian 97.1% | OVCAR-3 ovarian 119% | HS 578T breast 108% | NCI/ADR-RES ovarian 102%

Cc1cc(C)c(C=O)c(C)c1
inactive: SR leukemia 105% | RPMI-8226 leukemia 89.8% | OVCAR-8 ovarian 94.2% | OVCAR-5 ovarian 98.5% | OVCAR-4 ovarian 108% | SK-OV-3 ovarian 74.7% | IGROV1 ovarian 111% | OVCAR-3 ovarian 107% | HS 578T breast 104% | NCI/ADR-RES ovarian 107%

COc1cc(NCC(C)(O)CN(CC(C)C)CC(C)C)c2nc(C)ccc2c1 (stereo not given)
inactive: SR leukemia 87.7% | RPMI-8226 leukemia 68.6% | OVCAR-8 ovarian 86.9% | OVCAR-5 ovarian 89.5% | OVCAR-4 ovarian 23.2% | SK-OV-3 ovarian 98.6% | IGROV1 ovarian 73.4% | OVCAR-3 ovarian 24.8% | HS 578T breast 83.9% | NCI/ADR-RES ovarian 79.6%

CCN1C(=O)N(CC)C2C1NN=c1s/c(=C3\C(=O)Nc4ccccc43)c(=O)n12 (stereo not given)
active: OVCAR-3 ovarian -12.8%
inactive: SR leukemia 18.4% | RPMI-8226 leukemia 36.9% | OVCAR-8 ovarian 31.6% | OVCAR-5 ovarian 50.6% | OVCAR-4 ovarian 51.1% | SK-OV-3 ovarian 18.4% | IGROV1 ovarian 35.2% | HS 578T breast 13.2% | NCI/ADR-RES ovarian 42%

CC1=CC[C@@H]2CC[C@]3(C)[C@H](CC[C@@H]4[C@@]5(C)CCCNC(C)(C)[C@@H]5CC[C@]43C)[C@H]2[C@@H]1C
active: SR leukemia 5.05% | RPMI-8226 leukemia -32.8% | OVCAR-8 ovarian -87.3% | OVCAR-4 ovarian -41% | OVCAR-3 ovarian -28.9% | NCI/ADR-RES ovarian -45.1%
inactive: OVCAR-5 ovarian 41.1% | SK-OV-3 ovarian 103% | IGROV1 ovarian 40.5% | HS 578T breast 92.9%
